# Sampled rows, rich in hits. Any-hit rate of the full collection: about 19%.
# TDP1 cell CPT = qHTS for Inhibitors of human tyrosyl-DNA phosphodiesterase 1 (TDP1): qHTS in cells in presence of CPT; chicken DT40 Tdp1-/-;hTDP1 cells + 20 nM CPT, ATP luminescence, 48 h; Potency, µM (series often up to 46.2 µM), inactives show at the highest dose activity change, negative = growth inhibition, usual class: inhibitors; 420,000 compounds, 12% hits; AID 686979, 2013; note: potency is the fitted concentration of half-maximal effect; nearly all actives have a fitted effect of over 55% in size
#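 Cell growth measured by CellTiter-Glo luminescence after a minimum 48 h, 37 C compound exposure with 20 nM CPT in Tdp1-knockout DT40 cells stably expressing hTDP1, seeded 400/well; qHTS titration format.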
# IL-1B inflam inh = qHTS for Inhibitors of Inflammasome Signaling: IL-1-beta AlphaLISA Primary Screen; activity change, % at 57.5 µM; THP-1 LPS/ATP IL-1B secretion, AlphaLISA, 16 h; active compounds read low; 360,000 compounds, 4.7% hits; in the data active = activity change below about -50%; inconclusive = mostly about -30% to -49%
#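 THP-1 cells pretreated 1 hr with compounds (up to 57.5 uM final), then stimulated with LPS (250 ng/mL final) plus ATP (1.25 mM final); secreted IL-1B measured by AlphaLISA after 16 hr, decreased signal indicating inhibition.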
# HT1080 IDH1KD tx = qHTS for induction of synthetic lethality in tumor cells producing 2HG: qHTS for the HT-1080-IDH1KD cell line | HT-1080 IDH1 knockdown viability, ATP luminescence, 48 h | AID 686971, 2013 | 360,000 compounds, 2% hits | Potency, µM (doses to about 46.1 µM), for the others: at the top dose activity, negative = toxicity, usual class: cytotoxic;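 note: potency is the fitted concentration of half-maximal effect; 0% = DMSO wells and -100% = cell-free medium wells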
#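 IDH1KD HT-1080 cells, 750/well, RPMI + 5% FBS; compound pinned after 2 h settling; 48 h, 37 °C; CellTiter-Glo luminescence; % activity normalised to DMSO and no-cell wells; curves fitted, classed by r2 and efficacy.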
# DT40 TDP1 no CPT = qHTS for Inhibitors of human tyrosyl-DNA phosphodiesterase 1 (TDP1): qHTS in cells in absence of CPT | Potency, µM (doses to about 46.2 µM), without a hit: at the highest dose activity change, negative = growth inhibition, usual class: inhibitors | DT40 Tdp1-/- hTDP1 cells, no CPT, ATP luminescence, 48 h | 420,000 compounds, 15% hits; note: potency is the fitted concentration of half-maximal effect; nearly all actives have a fitted effect of over 55% in size
#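 A cellular qHTS used chicken DT40 cells lacking endogenous Tdp1 but carrying stably transfected human TDP1. Compounds were applied without camptothecin, and cell growth kinetics were judged by ATP-dependent luminescence after ≥48 hr.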
# HT1080NT lethal = qHTS for induction of synthetic lethality in tumor cells producing 2HG: qHTS for the HT-1080-NT fibrosarcoma cell line | HT-1080-NT fibrosarcoma viability, CellTiter-Glo ATP luminescence, 48 h | Potency, µM (titrated, usually from 46.1 µM), for the others: top-dose activity, negative = less viability, actives largely listed as cytotoxic | 360,000 compounds, 1.6% hits | AID 686970, 2013;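 note: NT is the 2HG producing partner of a matched IDH1 knockdown line; potency is the fitted concentration of half-maximal effect; 0% = DMSO-treated cells and -100% = media-only wells without cells; nearly all actives have a fitted effect of over 55% in size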
#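 Read-out is CellTiter-Glo luminescence after 10 minutes at room temperature, following 48 hours' compound treatment of HT-1080-NT cells (750 cells/well, RPMI, 5% FBS, 37 degrees C).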
# Starred values were filed as active, the others as inactive; u = inconclusive; x = not tested or not shown; [ ] = remark or other dose. Unless noted, calls come from the whole dose curve; as a rule, active = well fitted curve in the direction sought with a large enough effect; inconclusive = small, poorly fitted or top-dose-only effect, or another doubt; inactive = no such curve, though single readings can be large; an effect the other way counts as inactive or inconclusive. Unless noted, % is set by controls: 0 for no effect and ±100 for the full control effect.
SMILES,TDP1 cell CPT,IL-1B inflam inh,HT1080 IDH1KD tx,DT40 TDP1 no CPT,HT1080NT lethal
CC(C)c1ccc(S(=O)(=O)N2CCC(N3CCN(Cc4ccccc4)C(=O)C3=O)CC2)cc1,u,x,x,-21%,x
CN(c1ccccc1)S(=O)(=O)c1cc(C(=O)Nc2ccccc2N2CCOCC2)ccc1Cl,16µM*,u,-13%,9.2µM*,-3%
Cc1ccccc1Cn1c(=O)n(Cc2ccc3c(c2)OCO3)c(=O)c2oc3ccccc3c21,3%,x,x,-1%,x
Cc1noc(C)c1CSc1ccccc1C(=O)N(C)CC(=O)Nc1cccc(F)c1,-13%,-1,-3%,-22%,-5%
O=C(O)CSC1CC(=O)N(c2cccc(Cl)c2)C1=O (configuration not stated),-3%,-2,4%,u,3%
COc1ccc(C(=O)Nc2nccs2)cc1,7%,13,-1%,5%,15%
Cc1ccccc1C(=O)NCCN1CCC(n2c(=O)[nH]c3ccccc32)CC1,u,-7,4%,-23%,11%
Oc1ccc(Nc2ccnc3cc(Cl)ccc23)cc1,u,-74*,-24%,21µM*,-11%
CCCCCCCC(=O)CC[C@@H]1[C@@H](C/C=C\CCCC(=O)OC(C)C)[C@@H](O)C[C@H]1O,7.5µM*,x,x,7.5µM*,x
CC(=O)N1c2ccc(S(=O)(=O)N3CCC(C(=O)Nc4cccc(C)n4)CC3)cc2CC1C (configuration not stated),u,7,-27%,u,-6%
CCCCOc1ccc(C(=O)Oc2ccc(C)nc2)cc1,-23%,-9,-16%,-10%,11%
Cc1ccc(C(=O)c2cc([N+](=O)[O-])ccc2N2CCCCC2)cc1C,3.3µM*,0,1.5µM*,5.2µM*,1.6µM*
Cc1[nH]c2ccccc2c(=O)c1CN1CCCCCC1,8%,10,20%,-10%,-1%
C/C=C/c1cccc(-c2nc(C(=O)NC3CCC3)cc3c2[C@H](CCO)N(S(=O)C(C)(C)C)C3)c1 (some centres not stated),u,-19,1%,u,-4%
CCOC(=O)C(C)Sc1nc(-c2ccccc2Cl)cc(-c2ccccc2)c1C#N (configuration not stated),13µM*,x,x,u,x
Cc1ccc(NC(=O)c2cc(N3C(=O)C=CC3=O)ccc2N2CCOCC2)cc1,0.82µM*,-63*,23µM*,2.3µM*,u
CC(C)OCCCNC(=O)CCCC(=O)Nc1ccc(OCCc2ccccc2)cc1,-14%,15,-2%,-9%,-5%
CCC(C)Nc1nc2c(c(=O)n(C)c(=O)n2C)n1Cc1ccc(Cl)cc1 (configuration not stated),13µM*,-27,-18%,23µM*,-12%
COc1ccc(OC)c(CCNC(=O)c2ccc3[nH]c(C)c(C)c3c2)c1,u,x,x,21µM*,x
COCCCNC(=O)Nc1cc(C(=O)NCc2ccc(OC)cc2)ccc1N1CCCC1,-21%,x,x,-26%,x
COc1ccccc1C(C[N+](=O)[O-])c1c[nH]c2ccccc12 (configuration not stated),u,-89*,u,u,15µM*
CCc1ccc(C(=O)c2cn(CC(=O)Nc3ccc(OC)cc3OC)c3ccc(CC)cc3c2=O)cc1,8%,x,x,-15%,x
Cc1ccc(C(=O)/C=C/Nc2cccc([N+](=O)[O-])c2)o1,-19%,-12,3%,-29%,4%
CCCCn1c(SCC(=O)Nc2nnc(CC)s2)nc2ccccc2c1=O,-3%,-1,3%,2%,3%
COCC(=O)N1CCC[C@@]2(CCN(C(c3ccccc3)c3ccccc3)C2)C1,0%,x,x,u,x
SMILES,TDP1 cell CPT,IL-1B inflam inh,HT1080 IDH1KD tx,DT40 TDP1 no CPT,HT1080NT lethal
CC(=O)Nc1ccc(C(=O)CN2C(=O)NC3(CCCc4ccccc43)C2=O)c(F)c1 (configuration not stated),8%,5,-7%,-21%,-3%
COc1nccc(-c2ccc(F)cc2)c1C#N,-9%,-13,8%,-25%,2%
C/C=C\C=C\C(=O)Nc1cccc(C2=NOC3(C2)C[C@H](C(N)=O)N(C(=O)c2ccccc2C(=O)c2ccccc2)C3)c1 (some centres not stated),u,-12,-12%,16µM*,-12%
COCCNC(=O)C1CC(c2ccc(C(F)(F)F)cc2)=NO1 (configuration not stated),u,-16,2%,u,3%
COc1ccccc1CNc1ncnc2cc(OC)c(OC)cc12,21µM*,-20,-7%,23µM*,0%
Oc1ccc(/C=N/Nc2nccnc2Cl)cc1,u,0,26µM*,u,16µM*
O=C(CN1CCCC1c1cccs1)Nc1cccc(S(=O)(=O)N2CCCC2)c1 (configuration not stated),15µM*,11,-4%,u,-3%[9.24 µM]
CS(=O)(=O)c1cccc(-c2nnc(NC(=O)c3ccc(S(=O)(=O)N4CCCC4)cc3)o2)c1,-1%,-3,1%,3%,5%
CCOc1ccc(S(=O)(=O)N2CCCCC2)cc1NC(=O)Cc1cccs1,u,8,-3%,18µM*,-4%
COc1cc2c(c(OC)c1OC)-c1ccc(N(C)CC(OC)OC)c(=O)cc1[C@@H](NC(C)=O)CC2,1.3µM*,74,0.65µM*,0.65µM*,u
CN1CCN(Cc2ccc(Sc3ccc(Cl)cc3)c([N+](=O)[O-])c2)CC1,u,-92*,u,15µM*,-28%
CCOC(=O)C1CCN(C(=O)CSc2n[nH]c(-c3ccccc3)n2)CC1,-23%,x,x,u,x
COc1ccc(CCC2=NCCN2C(CC(C)C)c2nc3ccccc3[nH]2)cc1 (configuration not stated),21µM*,0,u,16µM*,u
CCOC(=O)c1sc2nc(C)nc(NCc3ccc(Cl)cc3)c2c1C,12µM*,-67*,u,21µM*,u
CCCCCCn1c(SCCC)nc2c1c(=O)[nH]c(=O)n2C,-23%,17,4%,10µM*,-2%
COc1cc(NC(=O)c2ccc(-c3cccc([N+](=O)[O-])c3)o2)ccc1NC(=O)C(C)C,u,10,-2%,21µM*,-5%

# Compound activity as filed in PubChem.
